Assay [1] can be described thus: ovarian cancer cell viability with rucaparib, profiling panel, oncology-focused library, rucaparib conditional (AID 1508598). Conditions: patient-derived ovarian cancer cells, CellTiter-Glo viability, 144 h, stronger effect = lower value.
The nature of assay [2]: growth inhibition of DIPG glioma cells, dose response, cell-based, SU-DIPG-XVII, MIPE5.0, CellTiter-Glo, qHTS (AID 1347060; cut-off not given, nearly all actives have AC50 up to about 26 µM;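 also: cells exposed to compound for 48 hours before viability readout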). Conditions: SU-DIPG-XVII viability, CellTiter-Glo ATP luminescence.
Assay [3] in a line: growth inhibition of DIPG glioma cells, dose response, cell-based, JHH-DIPG-1, MIPE4.0, CellTiter-Glo, qHTS (AID 1347062; cut-off not given, nearly all actives have AC50 up to about 27 µM;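 as to AC50: cells exposed to compound for two days before readout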). Conditions: JHH-DIPG-1 viability, CellTiter-Glo ATP luminescence.
Assay [4] in a line: growth inhibition of DIPG glioma cells, dose response, cell-based, SU-DIPG-IV, MIPE4.0, CellTiter-Glo, qHTS (AID 1347063; cut-off not given, nearly all actives have AC50 up to about 30 µM;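 also: compound exposure lasted 48 hours before the viability readout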). Conditions: SU-DIPG-IV viability, CellTiter-Glo ATP luminescence.
Assay [5] is described as follows: viability loss in pontine glioma line – cell-based, SU-DIPG-XXV, MIPE5.0, CellTiter-Glo, qHTS, dose response (AID 1347065; cut-off not given, nearly all actives have AC50 up to about 26 µM;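 also: cells exposed to compound for 48 hours before ATP readout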). Conditions: CellTiter-Glo ATP luminescence.
Assay [6] can be described thus: JHH-DIPG-1 glioma cell viability, MIPE5.0 library, CellTiter-Glo luminescence, qHTS (AID 1347067; cut-off not given, nearly all actives have AC50 up to about 26 µM;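 also: cells exposed to compound for 48 hours before readout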). Conditions: JHH-DIPG-1 glioma viability, CellTiter-Glo ATP luminescence.
Assay [7] can be described thus: SU-DIPG-XXV glioma cell viability, MIPE5.0 library, qHTS (AID 1347068; cut-off not given, nearly all actives have IC50 up to about 30 µM;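 also: cells exposed to compound for 48 hours before viability readout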).
A short description of assay [8]: SU-DIPG-VI glioma cell viability, MIPE4.0 library, CellTiter-Glo luminescence, qHTS (AID 1347066; cut-off not given, nearly all actives have AC50 up to about 30 µM;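 also: cells exposed to compound for 48 hours before readout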). The settings on record: CellTiter-Glo ATP luminescence.
Assay [9] is described as follows: sensitizers of A549 cells to miR-34 induction, primary screen, imaging, A549 dox-inducible miR-34, nuclei and caspase counts (AID 1347080;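 active = compounds whose cell count with miR-34 switched on is under 0.7 times the count with it off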). The settings on record: A549 miR-34 inducible, Hoechst nuclei count, 48 h.
Assay [10] can be described thus: survival rescue of mitochondrial mutant cells in low glucose, primary screen, MELAS cybrids, Rieske KO mouse fibroblasts, CellTiter-Glo (AID 1508586;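 active = mean z-score across replicates of 1.96 or higher in either the MELAS or the Rieske mutant cell line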;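 also: z relative to plate mean and SD of compound and empty wells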).
Setting [11] is: at 0.0195 µM, OCI-P5x cells, with rucaparib 20 µM, 100% = cells with rucaparib alone.
Where [12] appears, read: at 0.0195 µM, OCI-P5x cells, without rucaparib.
Where [13] appears, read: at 0.0781 µM, OCI-C5x cells, with rucaparib 10 µM, 100% = cells with rucaparib alone.
Where [14] appears, read: at 0.0781 µM, OCI-C5x cells, without rucaparib.
[15] abbreviates: at 0.0781 µM, OCI-P5x cells, with rucaparib 20 µM, 100% = cells with rucaparib alone.
[16] abbreviates: at 0.0781 µM, OCI-P5x cells, without rucaparib.
[17] abbreviates: at 0.313 µM, OCI-C5x cells, with rucaparib 10 µM, 100% = cells with rucaparib alone.
[18] abbreviates: at 0.313 µM, OCI-C5x cells, without rucaparib.
Where [19] appears, read: at 0.313 µM, OCI-P5x cells, with rucaparib 20 µM, 100% = cells with rucaparib alone.
Setting [20] is: at 0.313 µM, OCI-P5x cells, without rucaparib.
The mark [21] stands for this setting: at 1.25 µM, OCI-C5x cells, with rucaparib 10 µM, 100% = cells with rucaparib alone.
Setting [22] is: at 1.25 µM, OCI-C5x cells, without rucaparib.
The mark [23] stands for this setting: at 1.25 µM, OCI-P5x cells, with rucaparib 20 µM, 100% = cells with rucaparib alone.
Setting [24] is: at 1.25 µM, OCI-P5x cells, without rucaparib.
Where [25] appears, read: at 5 µM, OCI-C5x cells, with rucaparib 10 µM, 100% = cells with rucaparib alone.
[26] abbreviates: at 5 µM, OCI-C5x cells, without rucaparib.
[27] abbreviates: at 5 µM, OCI-P5x cells, with rucaparib 20 µM, 100% = cells with rucaparib alone.
Where [28] appears, read: at 5 µM, OCI-P5x cells, without rucaparib.

Molecules are shown by their SMILES. Inconclusive results are not listed. Activity calls are given as the source filed them.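 The calls were made as follows, unless noted: active = normalized viability below 100% at a tested concentration; inactive = the rest.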

As to `O=C(NC1CCNCC1)c1[nH]ncc1NC(=O)c1c(Cl)cccc1Cl`, the viability was 96.7% (active) in assay [1] (setting [11]); 99% (active) in [1] (setting [12]); 108% (inactive) in assay [1] (setting [13]); 118% (inactive) in assay [1] (setting [14]); 93.7% (active) in assay [1] (setting [15]); 89.4% (active) in assay [1] (setting [16]). In addition, the viability is 86.2% (active) in assay [1] (setting [17]); 99.6% (active) in [1] (setting [18]); 88% (active) in [1] (setting [19]); 78.2% (active) in assay [1] (setting [20]); 10.3% (active) in assay [1] (setting [21]); 13.9% (active) in assay [1] (setting [22]). Further, the viability in assay [1] (setting [23]) is 20.4% (active); in [1] (setting [24]), 15.8% (active); in assay [1] (setting [25]) it was 13% (active); in assay [1] (setting [26]) it was 12.2% (active); in assay [1] (setting [27]), 17.1% (active); in [1] (setting [28]), 14% (active).

In the case of `O=C1NC(=O)C(c2cnc3ccccn23)=C1c1cn2c3c(cccc13)CN(C(=O)N1CCOCC1)CC2`, the concentration at half-maximal activity (AC50) in assay [2] was 1.05 µM (active); in assay [4], 0.00833 µM (active); in assay [5] it was 11.8 µM (active); in assay [6] it was 18.6 µM (active). The call in assay [3] was inactive. Besides, in [7], the 50% inhibitory concentration (IC50) was 18.6 µM (active).

Regarding `C#Cc1cccc(Nc2ncnc3cc(OCCOC)c(OCCO)cc23)c1`, the concentration at half-maximal activity (AC50) in assay [2] is 11.8 µM (active); in [3], 6.62 µM (active); in [4], 2.96 µM (active); in assay [5] it was 7.42 µM (active); in [6], 2.63 µM (active). Moreover, the compound was called inactive in [8]. For the same compound, the fold change in assay [9] (stronger effect = lower value, cell number ratio, induced over uninduced) was 0.787 (inactive); in assay [9] (measured here: relative caspase fold change +Dox/-Dox) it was 0.554. The cell count in assay [9] (measured here: total cells with miR-34 induction, stronger effect = lower value) came to 2660; in assay [9] (measured here: total cells without miR-34 induction), 3380. Further, the z-score is -0.467 (inactive) in [10] (MELAS cybrid survival, CellTiter-Glo 48 h, stronger effect = higher value) and -0.287 in assay [10] (Rieske KO mouse fibroblast survival, CellTiter-Glo 72 h). The viability is 118% (inactive) in assay [1] (at 0.000305 µM, OCI-C5x cells, with rucaparib 10 µM, 100% = cells with rucaparib alone); 140% (inactive) in [1] (at 0.000305 µM, OCI-C5x cells, without rucaparib); 109% (inactive) in assay [1] (at 0.000305 µM, OCI-P5x cells, with rucaparib 20 µM, 100% = cells with rucaparib alone); 119% (inactive) in assay [1] (at 0.000305 µM, OCI-P5x cells, without rucaparib); 113% (inactive) in assay [1] (at 0.00122 µM, OCI-C5x cells, with rucaparib 10 µM, 100% = cells with rucaparib alone); 143% (inactive) in assay [1] (at 0.00122 µM, OCI-C5x cells, without rucaparib). The viability in [1] (at 0.00122 µM, OCI-P5x cells, with rucaparib 20 µM, 100% = cells with rucaparib alone) is 109% (inactive); in [1] (at 0.00122 µM, OCI-P5x cells, without rucaparib), 114% (inactive); in [1] (at 0.00488 µM, OCI-C5x cells, with rucaparib 10 µM, 100% = cells with rucaparib alone), 119% (inactive); in [1] (at 0.00488 µM, OCI-C5x cells, without rucaparib), 127% (inactive); in [1] (at 0.00488 µM, OCI-P5x cells, with rucaparib 20 µM, 100% = cells with rucaparib alone) it was 106% (inactive); in [1] (at 0.00488 µM, OCI-P5x cells, without rucaparib), 109% (inactive). For the same compound, the viability was 108% (inactive) in assay [1] (at 0.0195 µM, OCI-C5x cells, with rucaparib 10 µM, 100% = cells with rucaparib alone); 120% (inactive) in [1] (at 0.0195 µM, OCI-C5x cells, without rucaparib); 103% (inactive) in assay [1] (setting [11]); 107% (inactive) in [1] (setting [12]); 113% (inactive) in [1] (setting [13]); 129% (inactive) in assay [1] (setting [14]). The viability in [1] (setting [15]) was 96.3% (active); in assay [1] (setting [16]), 106% (inactive); in assay [1] (setting [17]) it was 100% (active); in assay [1] (setting [18]), 102% (inactive); in assay [1] (setting [19]) it was 97.1% (active); in assay [1] (setting [20]) it was 100% (inactive). Besides, the viability in [1] (setting [21]) was 78.3% (active); in [1] (setting [22]), 95.1% (active); in [1] (setting [23]), 85.9% (active); in assay [1] (setting [24]), 93.4% (active); in assay [1] (setting [25]), 54.8% (active); in [1] (setting [26]), 52.7% (active). Also, the viability in assay [1] (setting [27]) is 68.7% (active); in [1] (setting [28]), 64.5% (active).

Regarding `C[C@@H]1COC(Nc2ccc3ncnc(Nc4ccc(OCc5nccs5)c(Cl)c4)c3c2)=N1`, the AC50 is 20.9 µM (active) in assay [2], 18.7 µM (active) in assay [3], 16.6 µM (active) in [4] and 20.9 µM (active) in [5]. Also, the IC50 in [7] was 23.5 µM (active).

The record behind these values is PubChem BioAssay.
